This passage reports Potency results from PubChem BioAssay (Tox21).

Molecules are shown by their SMILES. “And” between values parts separate entries of the source, which are not always exact repeats. Equal entries are not always repeated. Some compounds were tested as several samples or in several runs, with calls that do not always agree. The source made the active and inactive calls. Unless noted, the call rests on the fitted dose curve; in most records, active means well fitted curve in the direction sought with a large enough effect in the repeat runs; inconclusive means weak or mixed curves; inactive means no such curve, though single readings can be large; an effect the other way counts as inactive or inconclusive.

A short description of experiment [1]: qHTS assay to identify small molecule antagonists of the thyroid receptor (TR) signaling pathway (AID 743065). Further: nearly all actives have a fitted effect of over 55% in size. The method in brief:
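GH3.TRE-Luc rat pituitary cells carrying two TR response elements driving luciferase were plated for 4 h, given compound plus 1 nM T3 (final), and incubated 23.5 h at 37 C. ONE-Glo luminescence measured reporter inhibition; CellTiter-Fluor fluorescence tracked cytotoxicity.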
Background: qHTS replaces the single test concentration by a dilution series.

Experiment [2] deals with thyroid hormone receptor (rat, GH3 cells). In words: qHTS assay to identify small molecule agonists of the thyroid receptor (TR) signaling pathway (AID 743066; calls by dose curve).
Experiment [3] has as its target Estrogen receptor (Homo sapiens) (UniProt P03372). As to the kind of experiment: qHTS assay to identify small molecule antagonists of the estrogen receptor alpha (ER-alpha) signaling pathway (AID 743069; active means well fitted curve in the direction sought with a large enough effect in the signal ratio in the repeat runs, not every such curve was filed as active; inconclusive means weak or mixed curves, or effect the other way; inactive means no such curve, though single readings can be large or run the other way; the % refers to the signal ratio). Summed up: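 Estradiol-stimulated ER-alpha-UAS-bla HEK293 cells, 18 hr compound exposure at 37C. LiveBLAzer B/G substrate, 2 hr RT, fluorescence read.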
Experiment [4] can be described thus: qHTS assay to identify small molecule antagonists of the estrogen receptor alpha (ER-alpha) signaling pathway - cell viability counter screen (AID 743074; calls by dose curve;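 further: HEK293 cells carrying ER-alpha-UAS-bla reporter stimulated with 17beta-estradiol; nearly all actives have a fitted effect of over 45% in size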).
In experiment [5] the target is Estrogen receptor (Homo sapiens) (UniProt P03372). As to the kind of experiment: qHTS assay to identify small molecule agonists of the estrogen receptor alpha (ER-alpha) signaling pathway (AID 743075; calls by dose curve;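 further: HEK293 GripTite cells with ER-alpha and UAS-driven beta-lactamase reporter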).
Sequence of Estrogen receptor (Homo sapiens) (P03372 whole entry, looked up): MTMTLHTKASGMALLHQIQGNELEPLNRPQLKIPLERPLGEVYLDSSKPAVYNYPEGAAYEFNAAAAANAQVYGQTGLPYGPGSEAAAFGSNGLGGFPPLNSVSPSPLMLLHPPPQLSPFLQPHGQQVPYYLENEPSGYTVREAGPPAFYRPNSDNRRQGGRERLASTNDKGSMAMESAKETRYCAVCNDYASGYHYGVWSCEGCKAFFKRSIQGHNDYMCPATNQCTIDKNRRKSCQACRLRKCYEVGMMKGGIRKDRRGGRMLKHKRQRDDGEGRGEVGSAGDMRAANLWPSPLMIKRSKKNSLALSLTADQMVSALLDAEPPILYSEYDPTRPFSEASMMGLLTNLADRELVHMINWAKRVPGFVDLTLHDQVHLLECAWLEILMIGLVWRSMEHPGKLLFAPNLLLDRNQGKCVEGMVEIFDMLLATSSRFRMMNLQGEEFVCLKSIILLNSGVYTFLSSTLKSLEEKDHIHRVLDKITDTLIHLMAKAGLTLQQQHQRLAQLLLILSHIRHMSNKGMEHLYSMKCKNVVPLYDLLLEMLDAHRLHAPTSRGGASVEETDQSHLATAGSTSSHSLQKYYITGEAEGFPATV
The nature of experiment [6]: qHTS assay to identify small molecule antagonists of the estrogen receptor alpha (ER-alpha) signaling pathway using the BG1 cell line - cell viability counter screen (AID 743081).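 Further: compound given together with 17beta-estradiol as the ER stimulus; nearly all actives have a fitted effect of over 45% in size.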
A further experiment addresses Aromatase (Homo sapiens) (UniProt P11511). In words: qHTS assay to identify aromatase inhibitors (AID 743083). Further: nearly all actives have a fitted effect of over 55% in size.
Experiment [7] can be described thus: qHTS assay to identify aromatase inhibitors - cell viability counter screen (AID 743084).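 Further: cells stimulated with testosterone during compound exposure; nearly all actives have a fitted effect of over 55% in size.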
In experiment [8] the target is Estrogen receptor (Homo sapiens) (UniProt P03372). In words: qHTS assay to identify small molecule agonists of the estrogen receptor alpha (ER-alpha) signaling pathway using the BG1 cell line (AID 743079). Further: nearly all actives have a fitted effect of over 20% in size.
The nature of experiment [9]: qHTS assay to identify small molecule antagonists of the estrogen receptor alpha (ER-alpha) signaling pathway using the BG1 cell line (AID 743080; calls by dose curve;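 further: BG1 cells stimulated with 17beta-estradiol alongside compound; nearly all actives have a fitted effect of over 25% in size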). The method in brief:
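BG1-Luc-4E2 cells (endogenous full-length ER-alpha, 4xERE luciferase) hormone-starved 5 days in charcoal-stripped FBS, plated 4,000/well for 24 h, then compound plus 17beta-estradiol for 21.5 h at 37 C; ONE-Glo luminescence read.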
Potency means the concentration at half of the fitted maximal effect.

Sequence of Aromatase (Homo sapiens) (P11511 whole entry, looked up): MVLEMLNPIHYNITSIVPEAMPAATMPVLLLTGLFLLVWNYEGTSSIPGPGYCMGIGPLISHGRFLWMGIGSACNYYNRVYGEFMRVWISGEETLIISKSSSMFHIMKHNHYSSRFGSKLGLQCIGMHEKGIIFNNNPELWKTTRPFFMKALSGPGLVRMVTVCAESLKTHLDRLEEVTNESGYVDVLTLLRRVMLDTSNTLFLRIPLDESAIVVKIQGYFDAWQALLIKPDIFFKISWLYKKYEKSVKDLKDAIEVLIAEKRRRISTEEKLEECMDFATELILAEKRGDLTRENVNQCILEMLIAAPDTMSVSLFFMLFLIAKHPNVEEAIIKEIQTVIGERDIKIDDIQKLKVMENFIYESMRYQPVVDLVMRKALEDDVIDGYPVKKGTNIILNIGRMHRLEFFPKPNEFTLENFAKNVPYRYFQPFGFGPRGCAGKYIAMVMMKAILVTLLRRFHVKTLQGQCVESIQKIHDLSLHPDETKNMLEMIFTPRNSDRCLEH

With `COC(=O)C1=C(C)NC(C)=C(C(=O)OCCN(C)Cc2ccccc2)C1c1cccc([N+](=O)[O-])c1` (stereo not given), the Potency in [1] was 9.44 µM (active) and 17.1 µM (active); in [3] it was 23.9 µM [inconclusive] (active); in experiment [6] it was 54.2 µM (active); with Aromatase (Homo sapiens), 29.8 µM (active) and 60.8 µM (active); in experiment [7] it was 21.1 µM (active) and 54.2 µM (active). The Potency result in experiment [2], in experiment [4] and in experiment [5] was “inactive” each time.
With `c1cc(N(CC2CO2)CC2CO2)ccc1OCC1CO1` (stereo not given), the Potency in [1] is 4.86 µM (active) and 3.86 µM (active); in the experiment with Aromatase (Homo sapiens) it was 24.4 µM (active) and 54.5 µM (active); in experiment [7] it was 27.3 µM (active). Also, the Potency result in experiment [2], in experiment [4], in experiment [5], in [8] and in experiment [6] was “inactive” throughout.
Regarding `c1cc(-c2ccncc2)ccn1`, the Potency result in experiment [1], in experiment [2], in experiment [3], in [4], in [5] and in experiment [8] was “inactive” throughout. Moreover, the Potency result (in experiment [6]; with Aromatase (Homo sapiens); in experiment [7]) was “inactive” in each case.
As for `O=CCCCC=O`, the Potency result in experiment [1], in experiment [2], in experiment [3], in [4], in experiment [5] and in experiment [8] was “inactive” throughout. The Potency result (in experiment [6]; with Aromatase (Homo sapiens); in experiment [7]) was “inactive” throughout.
Take `OC[C@H]1O[C@@H]2O[C@H]3[C@H](O)[C@@H](O)[C@@H](O[C@H]4[C@H](O)[C@@H](O)[C@@H](O[C@H]5[C@H](O)[C@@H](O)[C@@H](O[C@H]6[C@H](O)[C@@H](O)[C@@H](O[C@H]7[C@H](O)[C@@H](O)[C@@H](O[C@H]8[C@H](O)[C@@H](O)[C@@H](O[C@H]1[C@H](O)[C@H]2O)O[C@@H]8CO)O[C@@H]7CO)O[C@@H]6CO)O[C@@H]5CO)O[C@@H]4CO)O[C@@H]3CO`: the Potency result in experiment [1], in [2], in experiment [4] and in [6] was “inactive” in each case.
In the case of `CC(=O)Oc1ccccc1C(=O)Nc1ncc([N+](=O)[O-])s1`, the Potency in experiment [1] is 11.9 µM (active) and 7.85 µM (active); in [4] it was 7.56 µM (active); in [8], 668 nM (active); with Aromatase (Homo sapiens) it was “inactive and 19.7 µM (active)”; in [7], 22.1 µM (active). For the same compound, the Potency result in experiment [2], in experiment [3] and in [5] was “inactive” each time.
Regarding `Cc1ccc2c(n1)Oc1ccc(C(C)C(=O)OCC(=O)N(C)C)cc1C2` (stereo not given), the Potency entry in experiment [1], in [2], in experiment [3], in experiment [4], in experiment [5] and in experiment [8] was “inactive” in each case. In addition, the Potency entry (in [6]; with Aromatase (Homo sapiens); in [7]) was “inactive” in each case.
`O=C(c1ccccc1)c1ccc(O)cc1O`: the Potency entry (in experiment [1]; in experiment [3]; in experiment [6]; with Aromatase (Homo sapiens); in [7]) was “inactive” throughout. In addition, the Potency result in [2] is “inactive and 30.6 µM (active)”; in [5], 19.9 µM [inconclusive] (active) and 38.9 µM [inconclusive] (active); in [8], 9.88 µM (active) and 9.69 µM (active).
For the compound `COc1c(Cl)c(Cl)c(Cl)c(Cl)c1Cl`, the Potency entry (in experiment [1]; in experiment [2]; in experiment [4]; in experiment [6]; with Aromatase (Homo sapiens); in experiment [7]) was “inactive” in each case.
On to `CN(C)CCC=C1c2ccccc2CCc2ccccc21`, for which the Potency in experiment [1] is 26.6 µM (active) and 24.3 µM (active) and 21.7 µM (active); in experiment [3] it was 54.9 µM [inconclusive] (active). In addition, the Potency result (in [2]; in experiment [5]; in experiment [8]; in [6]; with Aromatase (Homo sapiens); in experiment [7]) was “inactive” each time.
With `COC(=O)c1ccccc1`, the Potency entry (in [1]; in experiment [2]; in [4]; in experiment [6]; in the experiment with Aromatase (Homo sapiens); in experiment [7]) was “inactive” each time.
For `CCCc1c(OCCCCc2nn[nH]n2)ccc(C(C)=O)c1O`, the Potency in experiment [1] is 23.7 µM (active) and 61.1 µM (active). For the same compound, the Potency result in experiment [2], in [4], in experiment [5], in [8], in [9] and in experiment [6] was “inactive” in each case. Also, the Potency entry (in the experiment with Aromatase (Homo sapiens); in [7]) was “inactive” each time.
Turning to `O=C1OC2(c3cc(Br)c(O)c(Br)c3Oc3c2cc(Br)c(O)c3Br)c2c(Cl)c(Cl)c(Cl)c(Cl)c21`, the Potency in experiment [1] is 54.5 µM (active) and 41.6 µM (active); in experiment [6] it was 8.64 µM (active) and 18.6 µM (active); in experiment [7], 4.86 µM (active) and 8.31 µM (active). Also, the Potency entry (in experiment [2]; in [3]; in experiment [5]; in experiment [8]; in the experiment with Aromatase (Homo sapiens)) was “inactive” throughout.
Take `Nc1ccccc1N`: the Potency in experiment [1] was 5.45 µM (active). The Potency entry (in experiment [2]; in experiment [4]; in experiment [5]; in experiment [8]; in experiment [9]; with Aromatase (Homo sapiens)) was “inactive” in each case. The Potency entry in experiment [7] is “inactive”.
Take `O=P(O)(O)O`: the Potency entry (in [1]; in [2]; in experiment [4]; in experiment [6]; with Aromatase (Homo sapiens); in experiment [7]) was “inactive” throughout.
Regarding `Cc1cccc(N(C)C(=S)Oc2ccc3ccccc3c2)c1`, the Potency result in [1], in experiment [2], in experiment [3], in experiment [4], in experiment [5] and in experiment [6] was “inactive” throughout. Further, the Potency entry (in the experiment with Aromatase (Homo sapiens); in [7]) was “inactive” throughout.
For `Cc1cc2nc3c(=O)[nH]c(=O)nc-3n(C[C@H](O)[C@H](O)[C@H](O)CO)c2cc1C`, the Potency result in experiment [1], in experiment [2] and in experiment [4] was “inactive” each time.
As to `COc1ccc(C(=O)CC(=O)c2ccc(C(C)(C)C)cc2)cc1`, the Potency in [1] was 29.8 µM (active). The Potency entry (in experiment [2]; in [4]; in experiment [6]; with Aromatase (Homo sapiens); in [7]) was “inactive” in each case.
`CCCCC(CC)COP(=O)(OCC(CC)CCCC)OCC(CC)CCCC` (stereo not given): the Potency entry (in experiment [1]; in [2]; in experiment [4]; in experiment [6]; with Aromatase (Homo sapiens); in experiment [7]) was “inactive” in each case.
Regarding `Nc1ncn([C@@H]2O[C@H](CO)[C@@H](O)[C@H]2O)c(=O)n1`, the Potency is 7.5 µM (active) and 9.69 µM (active) in experiment [1]; 13.3 µM (active) and 8.63 µM (active) with Aromatase (Homo sapiens). For the same compound, the Potency result in experiment [2], in [4], in experiment [5], in experiment [8], in [9] and in experiment [6] was “inactive” each time.
With `O=C(c1ccccc1)c1ccccc1O`, the Potency entry in experiment [1], in [2], in experiment [4], in experiment [6] and in experiment [7] was “inactive” each time. Further, the Potency result with Aromatase (Homo sapiens) was “inactive and 27.3 µM (active)”.
`COC(=O)Nc1nc2ccc(S(=O)c3ccccc3)cc2[nH]1` (stereo not given): the Potency is 10.6 µM (active) and 15.3 µM (active) in [1]; 12.2 µM (active) in experiment [9]. The Potency entry (in experiment [2]; in [4]; in [5]; in experiment [8]; in [6]; with Aromatase (Homo sapiens)) was “inactive” each time. For the same compound, the Potency entry in experiment [7] was “inactive”.
As to `Clc1nc(Cl)c(Cl)c(Cl)c1Cl`, the Potency entry (in experiment [1]; in experiment [2]; in experiment [4]; in experiment [6]; in the experiment with Aromatase (Homo sapiens); in experiment [7]) was “inactive” throughout.
As for `O=C(c1ccc(OCCN2CCCCC2)cc1)c1c(-c2ccc(O)cc2)sc2cc(O)ccc12`, the Potency in experiment [1] is 6.68 µM (active) and 4.86 µM (active); in experiment [4] it was 23.9 µM (active) and 49 µM (active) and 54.9 µM (active); in experiment [6], 8.41 µM (active) and 10.9 µM (active) and 13.7 µM (active); with Aromatase (Homo sapiens), 11.9 nM (active) and 3.9 nM (active) and 4.3 nM (active); in [7] it was 29.8 µM (active) and 34.4 µM (active). Further, in experiment [2], the Potency entry was “inactive”.
As to `O=C(COc1ccc(Cl)cc1)N1CCN(Cc2ccc3c(c2)OCO3)CC1`, the Potency entry (in experiment [1]; in experiment [2]; in experiment [3]; in [5]; in [6]; with Aromatase (Homo sapiens)) was “inactive” each time. In addition, the Potency entry in [7] was “inactive”. For the same compound, the Potency entry in experiment [4] was “inactive and 30.9 µM (active)”; in [9], 61.1 µM (active).
Consider `Cc1ncc[nH]1`, for which the Potency result (in experiment [1]; in [2]; in experiment [4]; in experiment [6]; in the experiment with Aromatase (Homo sapiens); in experiment [7]) was “inactive” in each case.
For the compound `O=Cc1ccccc1O`, the Potency entry in experiment [1], in experiment [2], in experiment [3], in [5], in experiment [9] and in experiment [6] was “inactive” throughout. Moreover, the Potency entry (in the experiment with Aromatase (Homo sapiens); in experiment [7]) was “inactive” each time.
